Assay outcomes as filed in PubChem BioAssay.
Sfp PPTase inh: qHTS Assay for Inhibitors of Bacillus subtilis Sfp phosphopantetheinyl transferase (PPTase); AID 1490, 2009; Potency, µM, for the others: largest response in the series, negative = inhibition, actives largely listed as inhibitors; 3.5% of 310,000 active; Biochemical Sfp PPTase activity, qHTS;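 further: the enzyme is Sfp with the accession as filed and its product quenches rhodamine fluorescence; 0% = enzyme reaction without inhibitor and -100% = no enzyme wells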
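With Hepes-Na pH 7.6 buffer containing 10 mM MgCl2, Sfp (15 nM) modified BHQ-2-YbbR (12.5 uM) using rhodamine-CoA (5 uM). Two reads 30 minutes apart at 525/598 nm yielded each well's rate.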
Tau FP inhib: qHTS for Inhibitors of Tau Fibril Formation, Fluorescence Polarization; Microtubule-associated protein tau (Homo sapiens), P10636; K18 P301L tau heparin fibrillization, Alexa594 FP, 6 h; Potency, µM (doses to about 57.7 µM), for inactives: at the highest dose activity, negative = inhibition, actives largely listed as inhibitors; 0.39% of 280,000 active; further: nearly all actives have a fitted effect of over 55% in size
Target sequence (P10636 561-689 P618L limits assumed): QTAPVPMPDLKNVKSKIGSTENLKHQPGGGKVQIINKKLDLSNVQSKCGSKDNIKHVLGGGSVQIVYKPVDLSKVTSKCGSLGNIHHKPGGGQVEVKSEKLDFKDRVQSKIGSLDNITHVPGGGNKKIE
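Human tau K18 […] P301L fragment, 15 uM unlabeled plus 0.24 uM Alexa 594-labeled tau (final), with compound and 20 uM heparin in 100 mM sodium acetate pH 7; 6 hr at 37 C, then Alexa 594 FP read.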
PLK1 PBD inh: qHTS for Inhibitors of PLK1-PDB (polo-like kinase 1 - polo-box domain): Primary Screen | Serine/threonine-protein kinase PLK1 (Homo sapiens), P53350 | Potency, µM, for the others: max response, negative = inhibition, hits mostly inhibitors | AID 720504, 2013 | Plk1 PBD binding of FITC phosphopeptide, fluorescence polarization | 2.8% of 360,000 active; further: series mostly up to about 57 µM; nearly all actives have a fitted effect of over 65% in size
Target sequence (P53350 whole entry, looked up, the tested form may be a part): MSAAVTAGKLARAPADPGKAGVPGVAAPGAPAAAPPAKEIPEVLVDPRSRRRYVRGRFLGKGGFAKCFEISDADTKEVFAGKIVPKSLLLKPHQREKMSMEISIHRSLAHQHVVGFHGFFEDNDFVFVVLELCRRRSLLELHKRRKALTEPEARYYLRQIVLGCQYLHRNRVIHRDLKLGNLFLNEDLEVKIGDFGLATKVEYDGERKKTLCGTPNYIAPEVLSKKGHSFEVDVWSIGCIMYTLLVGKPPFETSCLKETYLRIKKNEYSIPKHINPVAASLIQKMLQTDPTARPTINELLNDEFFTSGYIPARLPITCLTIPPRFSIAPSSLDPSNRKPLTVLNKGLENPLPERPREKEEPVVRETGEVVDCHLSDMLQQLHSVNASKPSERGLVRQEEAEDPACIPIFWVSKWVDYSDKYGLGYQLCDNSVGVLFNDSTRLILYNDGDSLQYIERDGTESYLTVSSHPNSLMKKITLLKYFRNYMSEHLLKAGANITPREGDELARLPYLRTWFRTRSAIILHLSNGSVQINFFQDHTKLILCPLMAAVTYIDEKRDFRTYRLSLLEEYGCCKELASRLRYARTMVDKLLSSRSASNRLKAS
Tau fluor counter: Counterscreen qHTS for Inhibitors of Tau Fibril Formation, Fluorescence Polarization; tau K18 P301L Alexa594 fluorescence, heparin fibrillization; Potency, µM (series often up to 57.7 µM), inactives show at the top dose activity change, negative = decrease; 0.93% of 280,000 active; AID 1463, 2008; further: nearly all actives have a fitted effect of over 55% in size
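Human tau K18 P301L (15 uM unlabeled, 0.24 uM Alexa 594-labeled) in 100 mM sodium acetate pH 7 with 20 uM heparin, 6 hr at 37 C. ThT 30 uM added, 1 hr ambient; Alexa 594 FP and total fluorescence read at 555/632 nm.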
VDR inhibitor: Inhibitors of the vitamin D receptor (VDR): qHTS; 0.93% of 400,000 active; Potency, µM, without a hit: max response, negative = inhibition, most hits filed as inhibitors; Vitamin D3 receptor (Homo sapiens), P11473; VDR-SRC2-3 peptide fluorescence polarization, 2 h; AID 504847, 2011
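After 23 nl compound addition and a short centrifugation, plates sat for 2 hours at ambient temperature; polarization of fluorescence then indicated loss of VDR binding to peptide SRC2-3.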
Tau ThT inhib: qHTS for Inhibitors of Tau Fibril Formation, Thioflavin T Binding; Microtubule-associated protein tau (Homo sapiens), P10636; recombinant tau K18 P301L (four-repeat tau fragment), heparin-induced fibrillization, ThT fluorescence; Potency, µM (doses to about 57.4 µM), for the others: top-dose activity, negative = inhibition, usual class: inhibitors; 2.1% of 270,000 active; further: nearly all actives have a fitted effect of over 55% in size
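Aggregation was driven by heparin (20 uM final) acting on recombinant tau […] bearing P301L in 100 mM sodium acetate pH 7; fibrils were detected with Thioflavin T.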
The depositor's hits bear a star; [ ] = remark or other dose. In the library only some 6% were active in any assay of this set; here they are far more common. The call rests on the fitted dose curve; in most records, active means well fitted curve in the direction sought with a large enough effect; inconclusive means small, poorly fitted or top-dose-only effect, or another doubt; inactive means no such curve, though single readings can be large; an effect the other way counts as inactive or inconclusive. Unless noted, on the % scale 0 is the no-effect control and ±100 the full control effect; potency means the concentration at half of the fitted maximal effect.

What do the screens show for `C/C(=N\NC(=O)c1ccccc1)c1ccc(-n2ccnc2)cc1`?
Sfp PPTase inh: 3.7%; Tau FP inhib: -0.4%; PLK1 PBD inh: 3.6%; Tau fluor counter: -2.5%; VDR inhibitor: 3.7%; Tau ThT inhib: inconclusive

Results for CSC1=NC(C)(C)C=C(/C=C/c2ccc(Cl)cc2)N1 ?
Sfp PPTase inh: 39.8µM*; Tau FP inhib: 1.8%; PLK1 PBD inh: inconclusive; Tau fluor counter: -3.2%; VDR inhibitor: 31.6µM*; Tau ThT inhib: inconclusive

Results for COc1ccc(CCNC(=O)C(=O)Nc2ccc(C)cc2)cc1OC ?
Tau FP inhib: -14.5%; Tau fluor counter: -7.9%; VDR inhibitor: 0.8%; Tau ThT inhib: -9.5%

What do the screens show for `O=C1CC(c2cccc(F)c2)c2c(c3ccccc3[nH]c2=O)O1` (stereo not given)?
Sfp PPTase inh: 6.31µM*; Tau FP inhib: -3.9%; PLK1 PBD inh: -8.7%; Tau fluor counter: -5.5%; VDR inhibitor: -4.1%; Tau ThT inhib: -8.0%

How did c1ccc(COc2cccc(-c3cc4nc(NCCCn5ccnc5)ccn4n3)c2)cc1 do in these assays?
PLK1 PBD inh: 4.2%

Results for Cc1cc(C(=O)CSc2nnc(-c3ccccc3F)o2)c(C)n1Cc1cccs1 ?
Sfp PPTase inh: 28.2µM*; Tau FP inhib: -10.6%; PLK1 PBD inh: -10.6%; Tau fluor counter: -26.6%; VDR inhibitor: 13.5%; Tau ThT inhib: inconclusive

What do the screens show for `Cc1ccc(C2=NN(C(=O)CSc3nc4ncc(Cl)cc4[nH]3)C(c3ccco3)C2)cc1` (stereo not given)?
Sfp PPTase inh: 44.7µM*; Tau FP inhib: -9.8%; PLK1 PBD inh: -5.0%; Tau fluor counter: -18.5%; VDR inhibitor: 5.1%; Tau ThT inhib: inconclusive

How did Cc1ccc2[nH]c(CSc3nnc(NC(=O)COc4ccccc4)s3)cc(=O)c2c1 do in these assays?
Tau FP inhib: inconclusive; Tau fluor counter: -16.8%; VDR inhibitor: 14.9%; Tau ThT inhib: -13.2%

What do the screens show for `COc1ccc(C(=O)N2CCCC(CCC(=O)NCc3ccc(F)c(F)c3)C2)cc1F` (stereo not given)?
Sfp PPTase inh: 13.3%; Tau FP inhib: -2.1%; PLK1 PBD inh: -8.4%; Tau fluor counter: -1.0%; VDR inhibitor: 16.3%; Tau ThT inhib: -3.7%

Results for Cc1nc(-c2cccc(S(=O)(=O)N3CCOCC3)c2)cs1 ?
Sfp PPTase inh: 39.8µM*; Tau FP inhib: -19.8%; PLK1 PBD inh: 9.47µM*; Tau fluor counter: -18.1%; VDR inhibitor: inconclusive; Tau ThT inhib: inconclusive

How did O=C(Nc1nnc(Cc2ccc(Cl)cc2)s1)C1CCCO1 (stereo not given) do in these assays?
Sfp PPTase inh: -26.9%; Tau FP inhib: -6.8%; PLK1 PBD inh: 23.8µM*; Tau fluor counter: -10.4%; VDR inhibitor: -6.6%; Tau ThT inhib: -11.8%

What do the screens show for `CC(C)c1ccc(SCc2noc(C(=O)NCC3CCCO3)c2C(=O)O)cc1` (stereo not given)?
Sfp PPTase inh: 100µM*; Tau FP inhib: -5.5%; PLK1 PBD inh: -10.7%; Tau fluor counter: -1.6%; VDR inhibitor: -24.2%; Tau ThT inhib: 6.8%

Results for CC(=O)c1ccc(N2CCN(c3ncnc4c3nc3n4CCCC3)CC2)cc1 ?
Tau FP inhib: -5.3%; Tau fluor counter: -11.9%; VDR inhibitor: 11.8%; Tau ThT inhib: inconclusive

How did CCOc1ccc(CNC(=O)CCCn2c(=O)c3cccn3c3ccccc32)cc1 do in these assays?
Tau FP inhib: -11.9%; Tau fluor counter: inconclusive; VDR inhibitor: 0.4%; Tau ThT inhib: inconclusive

What do the screens show for `O=C(O)CC(Cn1[nH]nnc1=S)c1ccccc1` (stereo not given)?
Sfp PPTase inh: 39.8µM*; Tau FP inhib: -14.6%; PLK1 PBD inh: inconclusive; Tau fluor counter: -10.8%; VDR inhibitor: -7.8%; Tau ThT inhib: -10.3%

What do the screens show for `COc1ccc([C@@H]2CC(=O)[C@@H]3CN(S(=O)(=O)c4ccc(C)cc4)[C@H](c4ccccc4)C[C@@H]3N2S(=O)(=O)c2ccccc2)cc1`?
PLK1 PBD inh: -16.1%

How did O=C(Nc1ccc(Nc2ccccc2)cc1)c1c(F)c(F)c(F)c(F)c1F do in these assays?
Sfp PPTase inh: -15.1%; PLK1 PBD inh: -7.5%; VDR inhibitor: 11.2%

How did CN1CCN(c2nc(-c3ccc4c(c3)OCO4)nc3ccccc23)CC1 do in these assays?
Sfp PPTase inh: 11.7%; VDR inhibitor: -7.4%

What do the screens show for `O=C(COC(=O)c1ccc([N+](=O)[O-])s1)NCc1ccccc1`?
Sfp PPTase inh: 12.5%; Tau FP inhib: -1.9%; PLK1 PBD inh: 1.1%; Tau fluor counter: -17.7%; VDR inhibitor: 2.7%; Tau ThT inhib: -18.1%

How did C/C(=N/O)c1ccccn1 do in these assays?
Sfp PPTase inh: 39.8µM*; Tau FP inhib: -5.7%; PLK1 PBD inh: -6.9%; Tau fluor counter: 8.3%; VDR inhibitor: 24.5%; Tau ThT inhib: -7.8%

What do the screens show for `COc1ccc(CC(=O)n2[nH]c(=O)ccc2=O)cc1OC`?
Sfp PPTase inh: 3.55µM*; Tau FP inhib: -18.9%; PLK1 PBD inh: 6.7µM*; Tau fluor counter: -22.2%; VDR inhibitor: 44.7µM*; Tau ThT inhib: -13.8%

How did O=C(CCCN1C(=O)/C(=C\c2ccccc2)SC1=S)Nc1cccc(C(=O)O)c1 do in these assays?
Sfp PPTase inh: -2.0%; PLK1 PBD inh: -28.5%; VDR inhibitor: inconclusive

How did CN(Cc1ccco1)c1ncnc2ccc(-c3cccnc3)cc12 do in these assays?
Sfp PPTase inh: -27.6%; Tau FP inhib: -1.0%; Tau fluor counter: -2.3%; VDR inhibitor: inconclusive; Tau ThT inhib: 4.1%

What do the screens show for `O=S1(=O)CC(O)C(O)CS1` (stereo not given)?
PLK1 PBD inh: 10.6µM*

What do the screens show for `Nn1cnnc1N/N=C/c1ccc(F)cc1`?
Sfp PPTase inh: 56.2µM*; PLK1 PBD inh: -3.3%; VDR inhibitor: -26.4%

How did COc1cc(OC)c(NC(=O)Nc2cccc(OCc3cc(=O)n4ccccc4n3)c2)cc1Cl do in these assays?
Tau FP inhib: 7.9%; Tau fluor counter: 6.31µM*[quencher]; VDR inhibitor: -6.9%; Tau ThT inhib: inconclusive

How did CCOC(=O)CNC(=O)c1cccnc1 do in these assays?
Sfp PPTase inh: 8.3%; Tau FP inhib: -1.9%; PLK1 PBD inh: 23.8µM*; Tau fluor counter: 3.2%; VDR inhibitor: -3.7%; Tau ThT inhib: 6.7%

How did COCc1cc(S(=O)c2ccc(Cl)cc2)nc(C)n1 (stereo not given) do in these assays?
Sfp PPTase inh: 79.4µM*; Tau FP inhib: inconclusive; PLK1 PBD inh: 5.32µM*; Tau fluor counter: -10.5%; VDR inhibitor: 50.1µM*; Tau ThT inhib: inconclusive
